Source: PubChem BioAssay (NCI)
Compounds without any hit were thinned out: in the full panel of roughly 79,000, 15% have a hit. Values without a mark were called inactive. Calls of active or inactive are those of the source. Cut-off read from the data, not from the text of the source: active = growth inhibition above about 70%; inactive = the rest.

Assays:
[1] = NCI Yeast Anticancer Drug Screen. Data for the rad50 strain (AID 155);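 note: 0% = growth of vehicle-only cultures of the same strain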; conditions: S. cerevisiae rad50 strain growth inhibition, active compounds read high
Outline: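 Compounds were tested on a yeast strain with an engineered DNA damage repair alteration; the reported value is growth inhibition normalised to vehicle treatment.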

[2] = NCI Yeast Anticancer Drug Screen. Data for the mec2-1 strain (AID 157); conditions: S. cerevisiae mec2-1 strain, active compounds read high
Outline: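 mec2-1 yeast strain, carrying an alteration in DNA damage repair or cell cycle control, was exposed to compounds; growth inhibition was measured relative to vehicle-treated controls.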

[3] = NCI Yeast Anticancer Drug Screen. Data for the sgs1 mgt1 strain (AID 161);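 note: 0% = growth of cultures given vehicle only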; conditions: S. cerevisiae sgs1 mgt1 strain, active compounds read high
Outline: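 Percent growth inhibition was derived by comparing compound-exposed mutant yeast with vehicle-exposed cultures. The strain carries alterations in DNA damage repair.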

[4] = NCI Yeast Anticancer Drug Screen. Data for the cln2 rad14 strain (AID 165);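 note: 0% = growth equal to vehicle treated cultures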; conditions: S. cerevisiae cln2 rad14 strain, active compounds read high
Outline: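 Yeast carrying cln2 and rad14 alterations (cell cycle control and DNA damage repair) were exposed to compounds. Growth inhibition was measured against vehicle-treated controls.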

[5] = NCI Yeast Anticancer Drug Screen. Data for the bub3 strain (AID 167); conditions: S. cerevisiae bub3 mutant strain, active compounds read high
Outline: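 Growth of a checkpoint-deficient yeast mutant is measured after compound exposure. Values represent inhibition relative to vehicle.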

[6] = NCI Yeast Anticancer Drug Screen. Data for the mlh1 rad18 strain (AID 175); conditions: S. cerevisiae mlh1 rad18 strain growth inhibition, active compounds read high
Outline: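 Growth inhibition of the yeast strain was measured after compound exposure and expressed relative to vehicle-treated controls. The strain carries defined defects in DNA damage repair.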

[7] = at 5.0 µM (retest, dose inferred, filed as 0.5)
[8] = at 50.0 µM (retest, dose inferred, filed as 5.0)

Row | SMILES | growth inhibition [1, 7] | growth inhibition [1, 8] | growth inhibition ([1]; at 50.0 µM) | growth inhibition [2, 7] | growth inhibition [2, 8] | growth inhibition ([2]; at 50.0 µM) | growth inhibition [3, 7] | growth inhibition [3, 8] | growth inhibition ([3]; at 50.0 µM) | growth inhibition [4, 7] | growth inhibition [4, 8] | growth inhibition ([4]; at 50.0 µM) | growth inhibition [5, 7] | growth inhibition [5, 8] | growth inhibition ([5]; at 50.0 µM) | growth inhibition [6, 7] | growth inhibition [6, 8] | growth inhibition ([6]; at 50.0 µM)
1 | C[C@@]1(CO)[C@H](O)CC[C@@]2(C)[C@H]1CC[C@H]1C[C@@H]3C[C@@]12CC[C@@]3(O)COC(=O)CN | 0% | 65% | 97.3% (active) | -1% | 98% (active) | 57.1% | -1% | 46% | 61.6% | -12% | 49% | 22.9% | 11% | 33% | 91.7% (active) | 6% | 97% (active) | 93.8% (active)
2 | COc1ccc(OC)c(Cc2cnc3nc(N)nc(N)c3c2C)c1 | 21% | 35% | 67.5% | 18% | 74% (active) | 19.7% | 12% | 36% | 41.5% | 9% | 19% | 6.45% | 13% | 19% | 29.1% | 18% | 23% | -1.5%
3 | O=[N+]([O-])c1cc(-c2ccccc2)c(O)c([N+](=O)[O-])c1 | 31% | 78% (active) | 93.8% (active) | 22% | 60% | 88.8% (active) | 27% | 71% (active) | 85.8% (active) | 27% | 51% | 74.8% (active) | 17% | 55% | 89.4% (active) | 31% | 67% | 92.8% (active)
4 | O=C1C=C(Cl)C(=O)c2ccccc21 | 90% (active) | 99% (active) | 99% (active) | 35% | 100% (active) | 99% (active) | 30% | 99% (active) | 99.3% (active) | 31% | 98% (active) | 99.1% (active) | 47% | 99% (active) | 98.8% (active) | 53% | 99% (active) | 99% (active)
5 | CCCCN(CCCC)CCCCCCCCCCO | -2% | -2% | 45.4% | -1% | 1% | 36.2% | 1% | 1% | 52.6% | 2% | 0% | 4.2% | 3% | 7% | 70% (active) | -1% | -1% | 25.4%
6 | CC(C)N=C(N)/N=C(\N)Nc1ccc2ccc3ccccc3c2c1 | 3% | 99% (active) | 99.8% (active) | -9% | 99% (active) | 25.1% | 12% | 100% (active) | 99.7% (active) | 3% | 100% (active) | 99.5% (active) | 27% | 99% (active) | 46.3% | 41% | 99% (active) | 99.7% (active)
7 | CCCCC(CCc1ccc([N+](=O)[O-])cc1)(C(C)=O)C(=O)OCC (configuration not stated) | 1% | -41% | 59.7% | 2% | -10% | 13.1% | -2% | 24% | 47% | -4% | -14% | 4.75% | 11% | 45% | 83.2% (active) | -10% | -50% | 62%
8 | Cc1ccc(N2C(=O)C=CC2=O)cc1 | 95% (active) | 99% (active) | 99.3% (active) | 99% (active) | 99% (active) | 99.5% (active) | 89% (active) | 99% (active) | 99.7% (active) | 92% (active) | 100% (active) | 99.5% (active) | 99% (active) | 99% (active) | 98.9% (active) | 82% (active) | 100% (active) | 99.2% (active)
9 | Cc1ccc(/C=C2\CNC/C(=C\c3ccc(C)cc3)C2=O)cc1 | 68% | 96% (active) | 86% (active) | 54% | 98% (active) | 86.4% (active) | 76% (active) | 98% (active) | 90.5% (active) | 55% | 91% (active) | 77.2% (active) | 75% (active) | 97% (active) | 87.2% (active) | 78% (active) | 97% (active) | 83.8% (active)
10 | NNc1cccc([N+](=O)[O-])c1 | 12% | 68% | 76.8% (active) | 0% | 71% (active) | 84.2% (active) | 10% | 50% | 57.2% | 24% | 67% | 72.6% (active) | -6% | 94% (active) | 81.8% (active) | 11% | 94% (active) | 78% (active)
11 | CCc1cccc(CC)c1N1C(=O)C=CC1=O | 45% | 78% (active) | 92.7% (active) | 45% | 89% (active) | 94.2% (active) | 99% (active) | 100% (active) | 94% (active) | 88% (active) | 99% (active) | 92.1% (active) | 100% (active) | 100% (active) | 92.6% (active) | 38% | 87% (active) | 93.3% (active)
12 | CC1(C)OC2C(COC(c3ccccc3)(c3ccccc3)c3ccccc3)OC(c3c[nH]c4c(N)ncnc34)C2O1 (configuration not stated) | 9% | 99% (active) | 98.9% (active) | 40% | 99% (active) | 99.1% (active) | -6% | 99% (active) | 99.2% (active) | -20% | 99% (active) | 97.7% (active) | 10% | 99% (active) | 98.8% (active) | 25% | 99% (active) | 98.7% (active)
13 | CCOC(=O)c1[nH]c(C#N)c(C(=O)OCC)c1C | 6% | 76% (active) | 4.15% | 1% | 23% | 26.4% | 3% | 17% | 33.8% | 1% | 45% | 12.6% | 3% | 48% | 53.2% | 4% | 66% | 10%
14 | CN1CCc2cc3c(c4c2C1C(O)c1ccccc1-4)OCO3 (configuration not stated) | 17% | 32% | 31.4% | 12% | 9% | 17.7% | 9% | 7% | 26.6% | 7% | 17% | 31.8% | 7% | 27% | 36.6% | 13% | 11% | 15%
15 | CCCCCCCCCCCC[n+]1ccccc1 (tested in a mixture with another compound) | 34% | 96% (active) | 99.1% (active) | 91% (active) | 96% (active) | 99.1% (active) | 31% | 97% (active) | 99.1% (active) | 18% | 94% (active) | 98.5% (active) | 88% (active) | 96% (active) | 99.2% (active) | 21% | 95% (active) | 99% (active)
16 | CCOC(=O)C1=NN(c2ccccc2)C(=O)/C1=C\N1C(=O)/C(=C/c2cccc(O)c2)SC1=S | -9% | 11% | 6.8% | -16% | 17% | 1.9% | -2% | 9% | 3.45% | -13% | -13% | 60.5% | 4% | 12% | 3.45% | 0% | 10% | -4.9%
17 | CCCCCC[C@@H](O)C/C=C\CCCCCCCC(=O)OCCOC | -4% | 2% | 24.9% | -3% | 26% | 5.4% | -6% | 24% | 4.2% | 2% | -4% | 77.2% (active) | -5% | 86% (active) | 12.6% | 0% | 13% | 34.1%
18 | O=C(CBr)c1ccc(OC(=O)c2ccccc2)cc1 | 97% (active) | 99% (active) | 45.3% | 100% (active) | 99% (active) | 13.1% | 100% (active) | 100% (active) | 18.4% | 44% | 99% (active) | -12.7% | 100% (active) | 100% (active) | 45.8% | 62% | 98% (active) | 74.5% (active)
19 | C/C(=N/NC(N)=S)c1ccc(C)cc1 | -4% | 40% | 69% | -4% | 6% | 3.5% | -5% | 2% | 40.2% | -11% | -22% | 2.3% | -13% | -8% | 45% | -4% | 20% | 66.1%
